16 compounds from PubChem BioAssay (NCATS) can be followed below.

Values joined by “and” are separate entries in the source; they are usually repeats but may differ in a detail not shown here. Identical values can stand only once. Records with an inconclusive call do not appear. Unmarked numbers belong to inactive results. Active and inactive are the calls of the source. Calls come from the whole dose curve; as a rule, active = well fitted curve in the direction sought with a large enough effect; inconclusive = small, poorly fitted or top-dose-only effect, or another doubt; inactive = no such curve, though single readings can be large; an effect the other way counts as inactive or inconclusive.

Test [1] is described as follows: Viability qHTS for spleen associated tyrosine kinase inhibitor (SYKi) naive MV4-11 cells (AID 1963823). Note: nearly all actives have a fitted effect of over 40% in size. In short, it runs like this: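 qHTS, SYK inhibitor-naive MV4-11; 500 cells/well; 72 hr compound exposure, 37 C; CellTiter-Glo added, 10 min RT; luminescence read.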
(Quantitative high-throughput screening tests each substance at several concentrations.)

Test [2] in a line: Viability qHTS for spleen associated tyrosine kinase inhibitor (SYKi) drug resistant MV4-11 cells (AID 1963824). Note: nearly all actives have a fitted effect of over 35% in size. In short, it runs like this: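 CellTiter-Glo luminescence, read 10 min after reagent addition, reports viability after a 72 hr compound exposure. Cells are an MV4-11 line made resistant to SYK inhibition, seeded at 500 per well onto compound-containing plates.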
The nature of test [3]: Quantitative highthroughput screen to assess conditional lethalithy of NOMO1 cells grown in RPMI1640 with untreated serum (RPMI+s) (AID 1963876).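 For Viability: 100% = DMSO wells and 0% = empty wells without cells.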 Note: nearly all actives have a fitted effect of over 35% in size. An outline of the steps:
(§1)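 Each medium arm—HPLM with 10% dialyzed FBS, or RPMI1640 with 5 mM glucose and 10% untreated or dialyzed FBS—was screened against an 11-point, 3-fold compound titration for 48 h at 37 °C, with CellTiter-Glo luminescence as endpoint.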

Test [4] is described as follows: Quantitative highthroughput screen to assess conditional lethalithy of P12 Ichikawa cells grown in RPMI1640 with untreated serum (RPMI+s) (AID 1963881).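 For Viability: series mostly up to about 46 µM; 100% = DMSO wells and 0% = empty wells without cells.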 Note: nearly all actives have a fitted effect of over 35% in size. As to conditions: Potency: viability. In short, it runs like this: as §1
Test [5] is described as follows: Quantitative highthroughput screen to assess conditional lethalithy of SEM cells grown in RPMI1640 with unreated serum (RPMI+s) (AID 1963883).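 For Viability: 100% = DMSO wells and 0% = empty wells without cells.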 Note: nearly all actives have a fitted effect of over 35% in size. In short, it runs like this:
as §1

Test [6] in a line: Quantitative highthroughput screen to assess conditional lethalithy of SEM cells grown in RPMI1640 with dialyzed fetal bovine serum (RPMI+ds) (AID 1963884).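 For Viability: series mostly up to about 46 µM; 100% = DMSO control wells and 0% = empty wells without cells.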 Note: nearly all actives have a fitted effect of over 35% in size. An outline of the steps: as §1
Test [7] in a line: Cellular viability qHTS for adrenocortical cancer (ACC) cell line SW-13 (AID 1963989).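 For activity (max response): cells grown in serum-free medium with ITS supplement; % is set by controls: 0 for no effect and ±100 for the full control effect.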 Note: nearly all actives have a fitted effect of over 65% in size. As to conditions: SW-13 ACC cells viability, CellTiter-Glo, 48 h; activity (max response): hits give low values. In short, it runs like this: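 Here, serum-free SW-13 cultures were dosed up to 46 uM. Following 48 h, ATP-dependent luminescence (CellTiter-Glo) reported viable cells, and logistic modeling produced IC50 values.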

A short description of test [8]: Cellular viability qHTS for adrenocortical cancer (ACC) cell line NCI-H295R (AID 1963990). Note: nearly all actives have a fitted effect of over 60% in size. In short, it runs like this:
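Viability of NCI-H295R after 48 h of treatment (final up to 46 uM) measured through cellular ATP luminescence.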

The nature of test [9]: Quantitative highthroughput screen to assess conditional lethalithy of SEM cells grown in Human Plasma-Like Medium with dialyzed fetal bovine serum (HPLM+ds) (AID 1963882). For Viability: series mostly up to about 46 µM. Note: nearly all actives have a fitted effect of over 35% in size. In short, it runs like this:
as §1

Test [10] in a line: Quantitative highthroughput screen to assess conditional lethalithy of P12 Ichikawa cells grown in Human Plasma-Like Medium with dialyzed fetal bovine serum (HPLM+ds) (AID 1963879). For Viability: series mostly up to about 46 µM. Note: nearly all actives have a fitted effect of over 35% in size. As to conditions: Potency: viability. An outline of the steps:
as §1

Test [11] is described as follows: Quantitative highthroughput screen to assess conditional lethalithy of P12 Ichikawa cells grown in RPMI1640 with dialyzed fetal bovine serum (RPMI+ds) (AID 1963880).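 For Viability: 100% = DMSO wells and 0% = empty wells on each plate.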 Note: nearly all actives have a fitted effect of over 35% in size. Conditions: Potency: P12-Ichikawa viability. In short, it runs like this:
as §1
Potency is the fitted concentration of half-maximal effect.

For `CC(C(=O)O)c1ccc2c(c1)CC(=O)c1ccccc1S2` (stereo not drawn), the Potency result in [1], in test [2], in test [5], in test [6] and in test [8] was “inactive” in each case. The Potency in test [3] is 7.43 µM (active); in test [4], 9.35 µM (active). Besides, the activity (max response) in [7] was -16.4% and 14.9%.

Take `Cc1cnc(C(=O)NCCc2ccc(S(=O)(=O)NC(=O)NC3CCCCC3)cc2)cn1`: the Potency entry in [1], in test [2], in test [3], in test [9] and in test [5] was “inactive” throughout. Further, the activity (max response) in test [7] is -1.95% and -7.3%.

Consider `COc1cc2ncn(-c3cc(OCc4ccccc4C(F)(F)F)c(C(N)=O)s3)c2cc1OC`, for which the Potency in test [1] was 355 nM (active) and 662 nM (active); in test [2] it was 282 nM (active) and 263 nM (active); in test [3], 2.64 µM (active); in test [10], 1.32 µM (active); in [11], 2.35 µM (active); in test [4], 2.09 µM (active). The Potency is 2.09 µM (active) in test [5] and 1.26 µM (active) in [7].

In the case of `CC1(C)CCC(c2ccc(Cl)cc2)=C(CN2CCN(c3ccc(C(=O)NS(=O)(=O)c4ccc(N[C@H](CCN5CCOCC5)CSc5ccccc5)c(S(=O)(=O)C(F)(F)F)c4)cc3)CC2)C1`, the Potency is 116 nM (active) and 332 nM (active) in test [1]; 32.6 nM (active) and 118 nM (active) in test [2]; 0.662 µM (active) in [3]; 0.118 µM (active) in test [10]; 0.264 µM (active) in test [11]; 0.166 µM (active) in test [4]. The Potency is 83.3 nM (active) in [9], 0.0526 µM (active) in test [5] and 52.6 nM (active) in test [6]. Also, the Potency result in test [8] was “inactive”.

In the case of `COc1cc2ncnc(Nc3ccc(F)c(Cl)c3)c2cc1OCCCN1CCOCC1`, the Potency is 4220 nM (active) in [1]; 6.68 µM (active) and 3.66 µM (active) in test [2]; 42.9 µM (active) in [5]. For the same compound, the Potency entry in test [3], in test [4] and in test [8] was “inactive” each time.

With `O=C(NC[C@H](O)CO)c1ccncc1Nc1ccc(I)cc1F`, the Potency in test [1] was 235 nM (active); in [2], 166 nM (active); in test [3], 0.469 µM (active); in test [8], 31.6 µM (active). Further, in test [10], the Potency result was “inactive”.

With `CCCCc1oc2ccc(NS(C)(=O)=O)cc2c1C(=O)c1ccc(OCCCN(CCCC)CCCC)cc1`, the Potency in test [1] was 6.68 µM (active) and 2.59 µM (active) and 6.61 µM (active); in [2] it was 2.99 µM (active) and 2.91 µM (active) and 6.61 µM (active); in test [3] it was 1.18 µM (active); in [10], 8.33 µM (active); in test [11], 9.35 µM (active); in test [4], 8.33 µM (active). The Potency is 11.6 µM (active) and 3.98 µM (active) in test [7]; 4.11 µM (active) and 4.47 µM (active) in [8].

With `CC(C)(O)c1cc2nc(-c3cnc(N)nc3)nc(N3CCOCC3)c2s1`, the Potency in test [1] is 580 nM (active); in [2] it was 1160 nM (active); in test [3], 1.87 µM (active); in test [10], 0.935 µM (active); in test [7], 1.26 µM (active); in [8], 1 µM (active).

Regarding `N#Cc1c(NC(=O)c2cccc3ccccc23)sc2c1CCCC2`, the Potency is 116 nM (active) in test [1]; 186 nM (active) in test [2]; 0.935 µM (active) in test [3]; 0.59 µM (active) in test [10]; 469 nM (active) in [9]; 0.418 µM (active) in test [5]. Besides, the Potency was 372 nM (active) in test [6], 0.282 µM (active) in test [7] and 0.562 µM (active) in [8].

Turning to `Cc1ccc(C(=O)N(CCCN)[C@@H](c2nc3cc(Cl)ccc3c(=O)n2Cc2ccccc2)C(C)C)cc1`, the Potency is 4.2 nM (active) in test [1]; 3.7 nM (active) in test [2]; 0.0013 µM (active) in [3]; 0.0013 µM (active) in test [10]; 0.0021 µM (active) in test [11]; 0.0013 µM (active) in test [4]. For the same compound, the Potency is 1.2 nM (active) in [9], 0.0012 µM (active) in [5], 0.01 µM (active) in [7] and 0.0794 µM (active) in [8].

`Cc1ccc(S(=O)(=O)OCC(=O)Nc2ccc(C(=O)O)c(O)c2)cc1`: the Potency result in test [1], in test [2], in test [3] and in [8] was “inactive” in each case. For the same compound, the Potency was 23.5 µM (active) in [10] and 16.6 µM (active) in test [5]. In addition, the activity (max response) in test [7] is 6.62%.

With `O=C(O)Cn1nnc(-c2cc(N3CCC(Oc4cc(F)ccc4Br)CC3)no2)n1`, the Potency entry in test [1], in test [5], in test [6] and in test [8] was “inactive” each time. Further, the Potency is 103 nM (active) in test [2]; 1.05 µM (active) in test [3]; 9.35 µM (active) in test [10]; 11.8 µM (active) in test [11]; 9.35 µM (active) in test [4].

Consider `CC(C)(S)[C@@H](N)C(=O)O`, for which, in test [1], the viability (% of control) was 88.9% [at 4.97 µM]. Further, the viability, % of control in test [2] was 89% [at 4.97 µM]. The Potency entry in test [3], in [10], in [11] and in test [4] was “inactive” each time. Besides, the activity (max response) in test [7] was 0.215%.

For the compound `CCCCCNC(=O)N1CCC(CN(Cc2ccc(Cl)cc2)Cc2ccc([N+](=O)[O-])s2)C1` (stereo not drawn), the Potency in [1] is 20900 nM (active); in test [2] it was 13200 nM (active); in [8] it was 28.2 µM (active). The Potency result in test [3], in test [10] and in test [11] was “inactive” throughout.

`COc1ccc2cc([C@H](C)C(=O)O)ccc2c1`: the Potency entry in test [1], in [2], in test [3] and in [10] was “inactive” each time. The values for the Potency in [5] and in test [6] were 9.35 µM (active) and 10500 nM (active), respectively. Further, in test [7], the activity (max response) is 13.9% and -10.9%.

On to `CN(C)CCCNC(=O)c1ccc(-c2cc(O)c3ncccc3c2)cc1`, for which the Potency in [1] is 5800 nM (active); in [2], 5.17 µM (active) and 14.8 µM (active); in test [8], 12.6 µM (active). Also, the Potency entry in test [3], in [10] and in test [11] was “inactive” each time.
